Measurements from PubChem BioAssay AID893 (National Center for Advancing Translational Sciences (NCATS), 2007).
Among all 75,000 compounds or so, about 5,700 (7.6%) were called active. About 7% were inconclusive and are not listed. The call rests on the fitted dose curve; in most records, active means well fitted inhibition curve with a large enough effect; inconclusive means small, poorly fitted or top-dose-only effect; inactive means no such curve, though single readings can be large or run the other way. This excerpt belongs to a sample that is enriched for actives.

Biological target: 3-hydroxyacyl-CoA dehydrogenase type-2 (Homo sapiens) (UniProt Q99714)
Experiment: qHTS Assay for Inhibitors of HSD17B4, hydroxysteroid (17-beta) dehydrogenase 4;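 further: the protocol describes HADH2 (HSD17B10) and not the HSD17B4 of the title; nearly all actives have a fitted effect of over 70% in size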
Conditions: recombinant HSD17B10, NADH fluorescence kinetic; series mostly up to 57.1 µM; activity change, negative = inhibition: at the top concentration
Procedure, shortened: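 20 nM HADH2, pH 9.0 Tris/Tween; cpd preinc 15 min RT; start w/ 1 mM NAD+ + 90 uM b-hydroxybutyryl-CoA; kinetic fluor ex360/em450 q30s x 4 min; delta last-first.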
On the % scale 0 is the no-effect control and ±100 the full control effect; potency means the concentration at half of the fitted maximal effect.

SMILES	Potency	activity change, negative = inhibition
CN(C)/C=C1/Nc2ccccc2C1=O	–	-21.3% (inactive)
COCc1cc(C)nc(Nc2cc(C)ccc2C)c1C#N	–	-11.9% (inactive)
CC(=O)N1CCC(C(=O)Nc2nc(-c3ccccc3)ns2)CC1	10 µM (active)	–
O=Cc1c(Cl)cccc1Cl	–	-1.86% (inactive)
O=C(CSc1nnc(-c2ccccn2)n1-c1ccccc1)Nc1ccc2c(c1)OCO2	–	1.79% (inactive)
Oc1ccccc1CNCc1ccccc1O	–	-0.327% [at 11.4 µM] (inactive)
Cc1cc(C)cc(N(C(C)C(=O)Nc2c(C)n(C)n(-c3ccccc3)c2=O)S(C)(=O)=O)c1 (stereo not given)	–	9.82% (inactive)
COc1ccccc1CNc1ncnc2ccc(-c3ccc4c(c3)OCO4)cc12	31.6 µM (active)	–
c1ccc(-c2noc(-c3cccs3)n2)nc1	–	-5.02% (inactive)
CCN(CC)S(=O)(=O)c1cccc(C(=O)Nc2ccccc2)c1	–	2.56% (inactive)
COc1c(C(C)C)oc2cc3oc(=O)ccc3cc12	–	92% (inactive)
OC(COc1cccc(OCC(O)CN2CCCC2)c1)CN1CCCC1 (stereo not given)	–	8.82% (inactive)
Cc1cc(Nc2ccc(Br)cc2F)n2ncnc2n1	–	3.99% (inactive)
O=C(CCC(=O)c1cccs1)NCc1ccccc1	–	9.75% (inactive)
COc1ccc(C(=O)N2CCC3(CCCN(C(c4ccccc4)c4ccccc4)C3)CC2)cc1	–	1.82% (inactive)
CCN(CC)S(=O)(=O)c1cc(C(=O)Nc2ccccn2)ccc1C	inactive	–
COc1ccccc1CNc1ncnc2ccc(-c3c(C)noc3C)cc12	–	-0.171% (inactive)
CCOC(=O)C1CCCCN1Cc1ccc(OC)c(OC)c1OC (stereo not given)	–	3.61% (inactive)
CN(c1ccc(C(=O)NCCC2=CCCCC2)cc1)S(C)(=O)=O	–	8.37% (inactive)
C#CCCCCCCCCCCCCCCCC(=O)O	15.8 µM (active)	–
COC(=O)CCNc1ccc2c(c1)OCCO2	–	-2.43% (inactive)
COC(=O)Nc1c(C)n(C)n(-c2ccccc2)c1=O	–	-2.47% (inactive)

SMILES	Potency	activity change, negative = inhibition
Fc1ccc(-c2nnc(CSc3nnc(-c4ccc5c(c4)OCO5)o3)o2)cc1	–	0.775% (inactive)
CCn1c(=N)c(S(=O)(=O)c2ccc(F)cc2)cc2c(=O)n3ccccc3nc21	–	-17.6% (inactive)
CCC(c1nnnn1Cc1ccccc1)N(Cc1cc2cc(OC)ccc2[nH]c1=O)CC1CCCO1 (stereo not given)	–	-14.7% (inactive)
CC(C)(O)CCC(O)[C@@](C)(O)C1CC[C@]2(O)C3=CC(=O)C4CC(O)C(O)C[C@]4(C)C3CC[C@]12C (stereo not given in full)	–	3.96% (inactive)
COC(=O)[C@@]1(Cc2ccc(F)cc2)[C@@H]2[C@@H](CC(=O)[C@H]2CC(=O)C(=O)N2CCCC2)CN1C(=O)c1ccccc1	–	-1.36% (inactive)
CC12CN3CC(C)(CN(C1)C3c1ccc(Cl)cc1Cl)C2=O (stereo not given)	–	4.79% (inactive)
COc1ncc2nc(-c3ccc(Cl)cc3)c(=O)n(C)c2n1	31.6 µM (active)	–
CC1(C)OC2CC3C4CCC5=CC(=O)CCC5(C)C4(F)C(O)CC3(C)[C@]2(C(=O)CCl)O1 (stereo not given in full)	–	-11.4% (inactive)
CC1(C)CC(=O)C(C=NCCC2=CCCCC2)=C(O)C1	31.6 µM (active)	–
CCCCn1c(CCCNC(=O)CC)nc2ccccc21	–	1.46% (inactive)
Cn1c(CN2CCOCC2)nc2cc(NC(=O)c3ccc(Cl)cc3)ccc21	–	-7.15% (inactive)
CCCn1c(C(O)c2ccc(OCC)cc2)nc2ccccc21 (stereo not given)	–	4.24% (inactive)
CCOc1ccc2nc(NC(=O)CSc3nc4c(c(=O)n(C)c(=O)n4C)n3CC)sc2c1	–	-2.72% (inactive)
c1ccc2cc(OCCN3CCCC3)ccc2c1	–	1.12% (inactive)
CCc1nc(Nc2ccc3nccnc3c2)c2oc3ccccc3c2n1	12.6 µM (active)	–
Cc1ccnc(SCCn2c(N(C)Cc3ccccc3)nc3c2c(=O)n(C)c(=O)n3C)n1	31.6 µM (active)	–
CCCCCN(C(=O)NC(=O)Nc1ccccc1C)S(C)(=O)=O	–	4.95% (inactive)
O=C(c1cc(C(F)(F)F)cc(C(F)(F)F)c1)N1CCC2(CCCN(c3ccccn3)C2)CC1	–	-20.2% (inactive)
O=C(CN1C(=O)CCS(=O)(=O)c2ccccc21)NCc1ccc(F)cc1	–	2.42% (inactive)
CCNCCCNCCCNCCCNCC	–	7.38% (inactive)
Cc1ccc2[nH]c(=O)c(COC(=O)c3ccccn3)cc2c1	–	2.81% (inactive)
CCOC(=O)C1C(=O)C=C(c2ccc(OC)cc2)CC1c1ccco1 (stereo not given)	20 µM (active)	–

SMILES	Potency	activity change, negative = inhibition
COc1cccc(N(C(=O)c2ccn[nH]2)C2(C(=O)Nc3c(C)cccc3C)CCCCC2)c1	–	-0.273% (inactive)
O=c1cc(-c2ccccc2)[nH]c2nc(Cl)ccc12	7.94 µM (active)	–
CCN1CCN(Cc2nc3c(c(=O)n(C)c(=O)n3C)n2CC(=O)c2ccccc2)CC1	25.1 µM (active)	–
COc1ccc(C(=O)N/N=C2/C(=O)c3c(C)cc(C)cc3CC2(C)C)cc1	–	12.3% [at 11.4 µM] (inactive)
CC(=O)N1[C@H](C)C=C[C@]1(Cc1ccccc1)C(=O)NCc1ccccn1	–	-2.62% (inactive)
COc1cc(OC)c(C(=O)NC2CCCCCC2)cc1OC	–	-14% (inactive)
Cc1ccc(Nc2cc(=O)n(C3CCCCC3)c(=O)[nH]2)cc1C	–	0.726% (inactive)
CC1CCN(C(=O)CSc2ccc3nnc(-c4cccc(F)c4)n3n2)CC1	–	-12.3% (inactive)
COCCNC(=O)C(c1ccc(C)o1)N(Cc1ccccc1)C(=O)Cn1nnc2ccccc21 (stereo not given)	–	8.67% (inactive)
C[C@@H]1/C=C\CC(=O)OC[C@H]2O[C@@H](C=C[C@@H]2O)[C@H](C)/C=C\CC(=O)OC[C@H]2O[C@H]1C=C[C@@H]2O	–	-0.26% [at 11.4 µM] (inactive)
CCCN1[C@H](C(=O)OC)C[C@@]2(O)[C@@H](O)[C@@H](O)[C@@H](O)C[C@@H]12	–	7.09% (inactive)
CC(=O)Oc1ccccc1C(=O)Nc1ncc([N+](=O)[O-])s1	–	-2.68% (inactive)
COc1ccc(F)cc1S(=O)(=O)Nc1ccc2c(c1)OCO2	–	-14.2% (inactive)
CCOc1ccc(C(=O)N(Cc2ccc(N(C)C)cc2)C2CCS(=O)(=O)C2)cc1 (stereo not given)	–	9.23% (inactive)
O=c1c(-c2cccs2)nc2cnc(Oc3ccccc3)nc2n1-c1ccccc1	25.1 µM (active)	–
O=C(NCc1ccco1)c1cccn2c(=O)c3cc(Br)ccc3nc12	25.1 µM (active)	–
COc1ccc(CCN(Cc2cc3cccc(C)c3[nH]c2=O)C(=O)N2CCCC2)cc1OC	–	-9.05% (inactive)
CC1CCCCN1CCCNC(=O)c1ccc(-n2c(=O)c(=O)[nH]c3ccccc32)cc1 (stereo not given)	–	5.61% (inactive)
CCOC(=O)CSc1nnc(CNC(=O)Cc2ccccc2)n1-c1ccccc1OC	–	-4.39% (inactive)
COc1ccc(C2C3=C(CC(C)(C)CC3=O)Oc3ncn4nc(-c5cccnc5)nc4c32)cc1OC (stereo not given)	–	6.85% (inactive)
c1ccc(-n2ncc3c2ncn2c(CSc4nc5ccccc5s4)nnc32)cc1	inactive	–
